Compound activity: PubChem, National Center for Advancing Translational Sciences (NCATS)
ALDH1A1 inh = qHTS Assay for Inhibitors of Aldehyde Dehydrogenase 1 (ALDH1A1); Potency, µM (titrated, usually from 75.3 µM), actives largely listed as inhibitors; 220,000 compounds, 7.3% hits; Purified ALDH1A1, NADH fluorescence, propionaldehyde substrate
12-hLO inh = qHTS Assay for Inhibitors of 12-hLO (12-human lipoxygenase). Polyunsaturated fatty acid lipoxygenase ALOX12 (Homo sapiens), P18054. purified 12-hLO, xylenol orange hydroperoxide absorbance. Potency, µM (titrated, usually from 57.1 µM), actives largely listed as inhibitors. 150,000 compounds, 0.12% hits. AID 1452, 2008; active means well fitted inhibition curve with a large enough effect; inconclusive means small, poorly fitted or top-dose-only effect; further: nearly all actives have a fitted effect of over 55% in size
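Hydroperoxide output read as Fe(III)-xylenol orange absorbance, 573-to-405 nm ratio, after 30 min reaction with 40 uM arachidonic acid. Enzyme: 150 nM purified human 12hLO, 15 min compound preincubation; 25 mM Hepes pH 7.0, room temperature.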
PNC inhibitor = High Content Assay for Compounds that inhibit the Assembly of the Perinucleolar Compartment; PC3M PTB-GFP, PNC prevalence imaging, 16 h; active compounds read low; activity change (PNC), negative = inhibition, % at 10 µM; 140,000 compounds, 3.1% hits; AID 2417, 2010;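 active means readout at or below -70, meaning at least 70% loss of cells showing the perinucleolar compartment, a nuclear body marking cancer cells; inconclusive means readout between -30 and a set limit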
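Read-out is percentage of cells bearing a perinucleolar compartment, from automated 20x imaging of fixed, Hoechst-stained PC3M PTB-GFP cells. Cells were seeded 4 h, then exposed 16 h to compound (23 nl of library stock) in duplicate plates.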
Lamin A splicing = qHTS Assay for Modulators of Lamin A Splicing; HeLa LMNA splicing GFP/RFP minigene ratio, 48 h; Potency, µM (highest dose often 46.1 µM), usual class: inhibitors; 200,000 compounds, 0.01% hits; AID 1487, 2009; active means well fitted inhibition curve with a large enough effect in the signal ratio, with a control signal flat, not every such curve was filed as active; inconclusive means small, poorly fitted or top-dose-only effect, or effect the other way, or a change in a side signal; the % refers to the signal ratio
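S3 HeLa cells stably expressing lamin A-EGFP splicing minigene plus DsRed2, 600 cells/well, 48 h compound exposure at 37C. Laser-scanning cytometry; analysed as GFP (500-530 nm)/RFP (575-640 nm) total intensity ratio; 0.5% DMSO vehicle.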
HPGD block = qHTS Assay for Inhibitors of HPGD (15-Hydroxyprostaglandin Dehydrogenase); Potency, µM, usual class: inhibitors; AID 894, 2007; purified HPGD, NADH fluorescence kinetic, PGE2 substrate; 150,000 compounds, 4.3% hits
Target sequence (P15428 whole entry, looked up): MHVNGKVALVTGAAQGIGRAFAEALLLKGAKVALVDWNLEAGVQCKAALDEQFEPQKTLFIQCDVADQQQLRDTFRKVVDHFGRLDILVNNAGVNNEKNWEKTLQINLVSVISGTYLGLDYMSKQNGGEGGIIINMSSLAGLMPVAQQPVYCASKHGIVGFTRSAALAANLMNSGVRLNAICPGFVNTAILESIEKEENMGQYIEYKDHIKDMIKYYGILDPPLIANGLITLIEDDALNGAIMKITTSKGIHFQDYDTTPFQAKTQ
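NADH formation kinetics: reaction with 30 uM PGE2 and 1 mM NAD+ (final), 20 nM enzyme, Tris-HCl pH 8 with Tween 20, after 15 min compound preincubation at room temperature. Fluorescence change, last versus first of five reads.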
Hits are given with their value; . = inactive; ? = inconclusive; / = not tested or not shown; ! = not active in a repeat; [ ] = remark or other dose. Shown are actives, neighbours in structure and some others; about 10% of the full set was active somewhere. Unless noted, the call rests on the fitted dose curve; in most records, active means well fitted inhibition curve with a large enough effect (not every such curve was filed as active); inconclusive means small, poorly fitted or top-dose-only effect, or another doubt; inactive means no such curve, though single readings can be large or run the other way.

SMILES	ALDH1A1 inh	12-hLO inh	PNC inhibitor	Lamin A splicing	HPGD block
COCCNC(=S)Nc1ccc(N2CCCCC2)cc1	8.9µM	/	/	/	/
CC(C)C[C@H](NC(=O)c1[nH]cnc1C(=O)N[C@H](C)c1ccccc1)C(=O)OC(C)(C)C	.	/	/	/	/
NS(=O)(=O)c1ccc(CNC(=S)NC2CC2)cc1	3.2µM	/	/	/	/
CCN(CC)S(=O)(=O)c1cc(NC(=O)COC(=O)CCC(=O)c2ccc(F)cc2)ccc1C	.	.	.	.	.
CC(C)(C)Nc1ncnc2c1cnn2-c1ccccc1	.	.	?	?	25.1µM
C/C(N)=C(/C#N)C(=O)CSc1nc2ccccc2c(=O)n1-c1ccc(C)cc1	?	.	.	.	.
COc1cc(OC)c(NC(=O)c2ccc3c(SCC(=O)O)c4c(nc3c2)CCCC4)cc1Cl	.	/	/	?	/
Cc1cccc(Cn2cc(/C=C/[N+](=O)[O-])c3ccccc32)c1	?	.	.	?	.
CC(C)Oc1ccc(C(=O)N2CCCc3ccccc32)cc1	?	.	.	?	22µM
CSc1ccc(S(=O)(=O)Nc2ccc(F)cc2)cc1	?	.	?	.	.
NC(=NCc1ccc(Cl)c(Cl)c1)NC(=O)c1nc(Cl)c(N)nc1N	?	.	/	?	?
C/C(=C\C(=O)c1ccccc1)Nc1ccc(Br)c(Cl)c1	.	.	.	.	?
COc1cccc(NC(=O)CN(C)CC(=O)Nc2ccccc2-c2ccccc2)c1	?	/	/	.	/
COc1ccc(NC(=O)CN2C(=O)CCn3nc(-c4cccn4C)cc32)cc1Cl	/	/	/	.	/
Cc1ccc2c(Cl)c(C(=O)NCC3CCCO3)sc2c1 (centres undefined)	.	.	.	.	14µM
Clc1ccc(-c2n[nH]c3c2CCC3)cc1Cl	?	.	.	.	18µM
Cc1ccc(SCC2(O)CCN(S(=O)(=O)c3ccc(Cl)cc3)CC2)cc1	?	.	-100	?	.
CCOc1cc(/C=C2\N=C(SC)SC2=O)cc([N+](=O)[O-])c1OC(C)=O	28µM	.	.	.	16µM
COC(=O)CN1C(=O)C(O)(c2c(C)[nH]c3ccccc23)c2ccccc21 (centres undefined)	/	/	/	.	/
CCCN(CCC)CCNC(=O)c1cc(Sc2ccc(Cl)cc2)nc2ccccc12	/	/	/	.	/
OCCN1CCN(c2nc(NCc3ccco3)c3ccccc3n2)CC1	?	.	-88.0	.	.
CCOC(=O)c1c(NC(=S)Nc2cccc(C)c2)sc2c1CC(C)(C)SC2	4µM	.	?	.	?
Oc1ccc(-c2n[nH]c(=S)n2Cc2ccccc2)cc1	20µM	.	.	.	?
Cc1cc(O)c(NC(=O)c2ccco2)cc1C	.	.	?	.	.
O=C(COc1ccc2ccccc2c1)Nc1cccc(C(=O)Nc2ccccc2C(=O)O)c1	14µM	.	.	?	?
SMILES	ALDH1A1 inh	12-hLO inh	PNC inhibitor	Lamin A splicing	HPGD block
O=C(CSc1ncn[nH]1)Nc1ccc(Cl)c(Cl)c1	3.98µM	.	?	?	.
O=c1cc(CSc2nnnn2-c2ccccc2)nc2scc(-c3ccccc3)n12	3.2µM	.	?	.	.
Cc1ccc(NC(=O)c2ccc3c(c2)C(=O)N(CC2CCCO2)C3=O)cc1C (centres undefined)	3.2µM	/	/	.[9.22 µM]	/
O=C(OCc1nc2ccccc2s1)c1cccc(S(=O)(=O)N2CCOCC2)c1	.	.	-100	?	.
COC(=O)[C@@]1(Cc2ccc(OC)cc2)[C@H]2c3cc(C(=O)N4CCCC4)n(CCc4c[nH]c5cc(F)ccc45)c3C[C@H]2CN1C(=O)c1ccccc1	.	.	/	/	.
O=C(Nc1ccccc1)N1CCCC2(CCN(S(=O)(=O)c3ccccc3)CC2)C1	?	.	/	/	.
COc1ccc(CCNc2nc(=S)[nH]c3cc(OC)c(OC)cc23)cc1OC	.	/	/	/	/
O=C1CC(N2CCCCCC2)C(=O)N1c1ccc(F)cc1 (centres undefined)	13µM	/	/	.	/
CNC(=O)[C@H](Cc1c[nH]c2ccccc12)NC(=O)[C@@H](CC(=O)NO)CC(C)C	.	/	/	/	/
c1ccc(CN2CCN(c3nc4ccccc4n4cnnc34)CC2)cc1	.	.	.	.	14µM
CCOC(=O)c1ccc(N2C(=O)C3CC=C(C)CC3C2=O)cc1 (centres undefined)	?	.	.	.	.
Cc1csc(NC(=O)CSc2ccc3nnc(CCNS(=O)(=O)c4ccccc4)n3n2)n1	.	.	.	.	.
CC(C)C(=O)NC(c1ccco1)c1ccc2cccnc2c1O (centres undefined)	.	10µM	.	?	.
CC(C)CNC(=O)C1CCN(c2ccc(S(=O)(=O)N3CCOCC3)cc2Cl)CC1	.	.	.	.	15.8µM
COc1ccc(N2C(=O)CC(N3CCN(C(=O)c4ccco4)CC3)C2=O)cc1 (centres undefined)	?	/	/	.	/
O=C(Cn1c(=O)n(Cc2ccco2)c(=O)c2c3c(sc21)CCCCC3)c1ccccc1	?	.	.	.	.
Cc1ccc(CNC(=O)CCc2ccc(S(=O)(=O)NC3CCCCC3)cc2)cc1	?	.	.	?	.
COCC(=O)N1CCC2(CC1)CCN(C(=O)Nc1cccc(F)c1)CC2	.	.	/	/	.
Oc1c(C(Nc2nc3ccccc3s2)c2ccco2)ccc2cccnc12 (centres undefined)	.	.	.	?	.
CN(C)CCCNc1ncnc2nc[nH]c12	.[13.5 µM]	.[11.4 µM]	/	/	.
O=C(/C=C/c1ccco1)NCc1ccc(F)cc1	18µM	/	/	?	/
CCCC[P+](CCCC)(CCCC)Cc1ccc(NC(=O)[C@@H](Cc2ccc3ccccc3c2)NC(=NC2CCCCC2)NC2CCCCC2)cc1	.	.	/	/	.
CC(=O)N1CCc2c(sc3c2c(=O)n(-c2ccccc2Cl)c(=O)n3C)C1	/	/	/	.	/
Cc1cccc(N(C)C(=O)Cn2cnc3nc4c(cc3c2=O)CCCC4)c1	/	/	/	.	/
